Nrf2 inh: blocks Nrf2 signaling; A549 ARE-Fluc reporter, luciferase luminescence, 18-24 h; Potency, µM (highest dose often 46 µM), for the others: top-dose activity change, negative = inhibition, hits mostly inhibitors; 2.1% of 360,000 active; note: potency is the fitted concentration of half-maximal effect; nearly all actives have a fitted effect of over 60% in size
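Cells were seeded and rested 2 h, then exposed to compounds for 18-24 h. CellTiter-Fluor was read first as a viability measure. BugLite was added 15 min before the final luminescent read of ARE-luciferase activity in A549 cells.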
KB-V1 MDR tox: kills drug-selected multidrug resistant KB-V1 cells. AID 1347076. 3.4% of 400,000 active. Potency, µM (doses to about 46.1 µM), most hits filed as cytotoxic. KB-V1 MDR cells viability, CellTiter-Glo, 72 h; note: potency is the fitted concentration of half-maximal effect; nearly all actives have a fitted effect of over 60% in size
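Cells of the MDR subline KB-V1 are plated, dosed with compound at multiple concentrations, and incubated 72 h at 37 degrees C; CellTiter-Glo is then added and luminescence read after 10 min.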
KB-3-1 cytotox: KB-3-1 parental cell cytotoxicity; KB-3-1 viability, CellTiter-Glo ATP luminescence, 72 h; Potency, µM (highest dose often 46.1 µM), usual class: cytotoxic; 1.4% of 400,000 active; AID 1347075; note: potency is the fitted concentration of half-maximal effect; nearly all actives have a fitted effect of over 60% in size
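Multi-concentration cytotoxicity screen in KB-3-1 cells grown in DMEM lacking phenol red with 10% FBS. After 72 h at 37 °C with compound, ATP-dependent luminescence was recorded.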
PI4K2A inh: inhibitors of human PI4K2A; activity change, negative = inhibition, % at 76.9 µM; purified PI4K2A, ADP-Glo luminescence, 1 h; hits give low values; 0.13% of 420,000 active; AID 1346378; in the data active = activity change below about -50%; inconclusive = mostly about -30% to -49%;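 note: -100% = wells without enzyme as full effect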
Target sequence (Q9BTU6 whole entry, looked up): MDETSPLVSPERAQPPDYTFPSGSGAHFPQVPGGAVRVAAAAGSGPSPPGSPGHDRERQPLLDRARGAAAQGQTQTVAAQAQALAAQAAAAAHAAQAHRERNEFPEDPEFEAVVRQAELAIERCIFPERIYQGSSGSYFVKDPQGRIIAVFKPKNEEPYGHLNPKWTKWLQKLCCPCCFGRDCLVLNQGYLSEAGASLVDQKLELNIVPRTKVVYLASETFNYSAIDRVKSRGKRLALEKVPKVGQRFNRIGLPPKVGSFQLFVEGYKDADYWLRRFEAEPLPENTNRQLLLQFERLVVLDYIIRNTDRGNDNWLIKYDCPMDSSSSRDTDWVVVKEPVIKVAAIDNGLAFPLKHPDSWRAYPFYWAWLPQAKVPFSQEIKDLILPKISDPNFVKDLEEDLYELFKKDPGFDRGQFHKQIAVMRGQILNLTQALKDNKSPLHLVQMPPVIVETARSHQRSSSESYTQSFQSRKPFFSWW
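PI4K2A activity was measured by ADP-Glo luminescence: enzyme (4 ug/mL stock) and phosphatidylinositol (1.2 mM stock) in Tris pH 7.5/MgCl2/EGTA/Triton X-100 buffer were reacted with ATP (300 microM stock) for one hour at ambient temperature.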
A549 viability: kills or reduces viability of A549 cells in Nrf2 counter-screen | A549 ARE-Fluc cells, CellTiter-Fluor viability, 18-24 h | Potency, µM (top dose mostly 46 µM), for the others: top-dose activity change, negative = cytotoxicity, actives largely listed as inhibitors | 0.16% of 390,000 active; note: potency is the fitted concentration of half-maximal effect
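A549 ARE_Fluc cells in 5% FBS OPTI-MEM were exposed to compounds in concentration-response for 18-24 h at 37 deg C. Viability was read by CellTiter-Fluor fluorescence (Ex 405/Em 525) after 30 min, before the luciferase read.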
Giardia killer: Giardia lamblia killing; Giardia lamblia trophozoite viability; activity change, % at 7.66 µM, hits read low; 0.15% of 340,000 active; AID 540267; in the data active = activity change below about -80%; inconclusive = between about -30% and that limit;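 note: parasites exposed to compound for two days anaerobically before the ATP read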
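Giardia lamblia trophozoites (100 cells/well) were incubated with compounds for 48 h at 37 deg C under anaerobic conditions. Viability was read as ATP content by one-step luminescence after 15-30 min at room temperature.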
The depositor's hits bear a star; i = inactive; u = inconclusive; x = no result given; ! = a repeat was not active. Rows were chosen to be rich in hits. Some 5.7% of all compounds tested hit in one or more screens of this group. Unless noted, calls come from the whole dose curve; as a rule, active = well fitted curve in the direction sought with a large enough effect; inconclusive = small, poorly fitted or top-dose-only effect, or another doubt; inactive = no such curve, though single readings can be large; an effect the other way counts as inactive or inconclusive. Unless noted, % is set by controls: 0 for no effect and ±100 for the full control effect.

SMILES	Nrf2 inh	KB-V1 MDR tox	KB-3-1 cytotox	PI4K2A inh	A549 viability	Giardia killer
OC(COCC(F)(F)C(F)(F)C(F)(F)C(F)F)Cn1c2ccc(Cl)cc2c2cc(Cl)ccc21 (configuration not stated)	u	18.4µM*	u	-4.0	u	-29.3
O=C(Oc1ccc(Cl)c(Cl)c1)C1=CC=CN2CCS(=O)(=O)N=C12	2.2%	i	i	1.8	-2.5%	-12.8
CCCC[C@H](C(=O)N(C)c1cccc(OC)c1)[C@@H](O)c1ccc(Cl)cc1	x	x	x	-3.4	x	x
O=C(COC(=O)c1c2c(nc3ccccc13)CCN(Cc1ccccc1)C2)Nc1c(F)cccc1F	u	18.4µM*	i	0.4	u	6.5
C=C(C)Cc1c(C)c(C#N)c2[nH]c3ccccc3n2c1=O	28.3%	u	u	4.0	10.2%	3.1
CC(C)(C)CC(C)(C)N=C1Nc2cc(Cl)c(Cl)cc2N[C@]12C[C@H]1CCCC(=O)N3CC[C@@H](C2)[C@@H]13	x	i	i	x	x	x
CCOC(=O)c1cnc(-n2cc(C)cn2)nc1Nc1ccccc1OCC	u	1.16µM*	u	-1.3	-8.0%	7.9
COc1cc(CNc2ccc(O)cc2)cc(Br)c1OCc1ccccc1F	5.17µM*	i	i	-51.3*	14.6µM*	11.9
CC(C)(C)OC(=O)Cc1nnc(CNC(=O)c2ccccc2)s1	-12.0%	x	x	x	1.4%	x
Cc1ccc(N(C)C(=O)Cn2cnc3onc(-c4ccc(F)cc4)c3c2=O)cc1C	-14.5%	i	i	-0.4	-2.6%	x
COc1ccc(NC(=O)CN(C)C(=O)C2(c3ccccc3)CCCC2)cc1	8.2µM*	u	u	9.3	-3.9%	-16.3
Cc1cc(Nc2cccc(Cl)c2)nc2ccc(NC(=O)Cc3ccc(Cl)cc3)cc12	23.1µM*	u	u	-1.4	u	x
COc1ccc(C(=O)N/N=C(/C)c2ccc(N3CCCCC3)cc2)cc1	u	i	i	4.7	2.6%	-13.5
COc1ccc(C2Nc3ccccc3C(=O)N2Cc2ccccc2)cc1COc1ccc(C#N)cc1 (configuration not stated)	-8.1%	x	x	x	2.4%	x
Cc1nn(Cc2ccc(F)cc2)c(C)c1NC(=O)c1nn(C)cc1Cl	16.5%	9.2µM*	i	6.9	-10.0%	-13.7
CCn1c(=O)n(CC(=O)N2CCOCC2)c(=O)c2ccccc21	x	x	x	2.2	x	x
Cn1cc(/C=C/c2cc[n+](C)cc2)c2cc(Cl)ccc21	10.3µM*	i	0.92µM*	0.2	u	7.1
CCCCNc1c(-c2ccc(OC)c(SC3CCCCC3)c2)nc2ccc(C)cn12	18.4µM*	u	u	3.7	u	-26.0
Cc1ccc(O)c(N=Nc2ccccc2)n1	15.4%	i	i	-67.4*	-4.2%	-15.6
Cc1ccc(NC(=O)c2sc3nc[nH]c(=O)c3c2C)cc1C	x	x	x	-3.9	-0.8%	x
O=C(Nc1ccc(Nc2ccccc2)cc1)c1ccc(Cl)c([N+](=O)[O-])c1	-4.8%	i	i	0.8	2.1%	14.3
NC1CCc2ccc([N+](=O)[O-])cc21 (configuration not stated)	x	i	i	x	x	x
CCOC(=O)C1CCN(c2ncnc3c2cnn3-c2ccccc2)CC1	-10.7%	i	i	3.1	-4.2%	-19.4
CC1CCN(Cc2c(C(=O)N/N=C/c3cc(Br)ccc3O)nnn2-c2nonc2N)CC1	u	u	u	2.5	-10.4%	-18.6
Cc1ccc(C)c(OCC(O)CN2CCN(CCN3C(=O)c4cccc5cccc(c45)C3=O)CC2)c1 (configuration not stated)	u	u	16.4µM*	-0.7	u	-2.2
SMILES	Nrf2 inh	KB-V1 MDR tox	KB-3-1 cytotox	PI4K2A inh	A549 viability	Giardia killer
O=S(=O)(c1ccc(Br)s1)N1CCN(c2ccnc3cc(Cl)ccc23)CC1	20.6µM*	u	i	2.3	-5.6%	9.9
CCCCCCCCCCCCCCCC(=O)OC(CC(=O)O)C[N+](C)(C)C (configuration not stated)	-7.6%	i	3.66µM*	-22.0	-1.4%	14.7
CCOC(=O)Cn1c(=O)n(C2CCCCC2)c2nc(-c3cccc(F)c3)nc(C(N)=O)c21	x	i	i	0.1	-1.2%	x
COc1ccc(Cl)cc1C(=O)OCC(=O)c1c(N)n(C)c(=O)n(C)c1=O	x	i	i	-70.7*	x	x
CCOc1ccc(CCNC(=O)c2[nH]c(C)c(C(C)=O)c2C)cc1OCC	-2.9%	18.4µM*	i	-0.2	-2.0%	5.9
COc1ccc(OC)c(Nc2cc(C)nc3ccccc23)c1	-12.1%	18.4µM*	u	-0.3	-13.6%	10.9
COc1cc(C(=O)Nc2nc(OC)c(-c3ccccc3)c(OC)n2)cc(OC)c1OC	u	i	i	1.7	-2.7%	0.0
Cc1ccc2oc3c(c(=O)c2c1)C(c1cccc(Br)c1)N(Cc1ccco1)C3=O (configuration not stated)	u	i	i	-3.7	-1.2%	-5.8
CC1CCN(CCCCOc2ccccc2-c2ccccc2)CC1	8.1%	u	u	-3.7	-0.2%	-13.9
O=C(c1cc(COc2ccc(F)cc2Cl)on1)N1CCC(OCc2cccnc2)CC1	2.5%	u	i	-20.9	-0.4%	-0.1
NS(=O)(=O)c1ccc(N/N=C/c2ccc[nH]2)c([N+](=O)[O-])c1	8.2µM*	u	i	-9.1	-6.1%	-0.7
COc1ccc(C(=O)N2CCN(C(=O)c3ccc(-c4ccccc4)cc3)CC2)cc1OC	13µM*	i	i	1.4	1.0%	5.9
O=C(NCC(=O)N1CC=C(c2ccccc2)CC1)c1ccc(OC(F)F)cc1	u	13µM*	u	-2.8	4.2%	-18.6
Cc1ccc(-c2cc(-c3nnc(SCC(=O)Nc4nccs4)n3N)[nH]n2)cc1	x	x	x	6.7	x	x
COc1ccc(NC(=O)[C@@H]2CC=C[C@@H]3CCN(Cc4ccc(Cl)c(Cl)c4)C(=O)[C@@H]32)cc1	-15.8%	23.1µM*!	u	1.5	-0.7%	-4.4
COc1ccccc1C(=O)Nc1ccc2c(c1)CCCN2C(=O)c1ccccc1	u	u	18.4µM*	-0.7	0.3%	-9.6
Cc1ccc(SC[C@H](Cc2ccccc2)N2CC[C@@H](C(C)(C)C)CCC2=O)cc1	x	u	i	x	x	x
N#Cc1c(N)nc(Sc2ccc(Cl)cc2)c(C#N)c1-c1ccccc1Cl	-21.2%	23.1µM*	4.61µM*	0.2	-6.2%	-9.6

High-throughput results (PubChem BioAssay)
